# This excerpt belongs to a sample that is enriched for hits.
# Ba CapD inh = inhibitors of Bacillus anthracis CapD enzyme | purified CapD enzyme, fluorescence intensity read-out; active compounds read low | z-score (test concentration not listed) | actives 0.23% (n = 140,000) | AID 492967; in the data active = z-score mostly below about -2.9, no sharp cut-off; inactive = mostly above about -1.9
# An asterisk follows results filed as active; ! = not active in a repeat.
SMILES,Ba CapD inh
CCC1CCCCN1C(=O)CSCc1ccc(Cl)cc1 (stereo unspecified),0.29
C/C(=C\C(=O)c1ccc(C)o1)Nc1ccc(F)c(C)c1,-2.4
Fc1ccc(-c2nnc(C3CCN(Cc4ccccc4Cl)CC3)o2)cc1,-0.12
O=C(NCc1cccs1)c1cc(-c2ccco2)on1,0.18
Cc1cc(C(=O)N2CCN(C(c3ccccc3)c3ccccc3)CC2)n[nH]1,-0.62
Cc1nc(COc2ccccc2Cl)[nH]c(=O)c1Cl,0.11
O=C(c1ccc(Cl)cc1)N1CCSC1=S,-3.5*
CCN(CC)c1ccc(CNc2ccc3c(c2)ncn3C)cc1,57
CC(=O)Oc1ccc(-c2ccc(C(=O)O)cc2)cc1,-3.2
O=C(NCCCO)Nc1ccc2nc(-c3ccco3)c(-c3ccco3)nc2c1,-7.3*
COc1ccc(-n2nc(C(=O)NCC(=O)Nc3cccc(OC)c3)c3ccccc3c2=O)cc1,-1.2
CCOc1ccc(/C(O)=C/C(=O)C(=O)Nc2ccc(S(=O)(=O)NC(C)=O)cc2)cc1,3.6
CCCCN1C(=O)CC(N2CCN(c3ccc(F)cc3)CC2)C1=O (stereo unspecified),-0.13
O=c1c2ccc(NCCO)c3cccc(c32)c2nc3ccccc3n12,-0.21
Cc1cccc(N=Nc2cnc(-c3ccccn3)nc2-c2cccs2)c1,0.17
CC(=O)Oc1cc(OC(C)=O)cc(C(=O)O)c1,-8.7*
CCOC(=O)c1c[nH]c(=S)[nH]1,0.14
O=C1CS(=O)(=O)N(Cc2ccccc2)c2cc(Cl)ccc21,1.7
N#COc1ccc(Oc2ccc(OC#N)cc2)cc1,-4.9*
Cc1ccc(N=C2NC(=O)/C(=C\c3ccc(-c4ccc(C(=O)O)cc4)o3)S2)cc1,4.4
CC(=O)n1c(=S)[nH]c2ccccc21,-5.2*
COc1ccc(N(C(C)=O)S(=O)(=O)c2cc(OC)ccc2OC)cc1,-1.1
O=C1CC(c2ccccc2)CC2=C1C(c1ccccc1)Nc1ccccc1N2 (stereo unspecified),-2.2
CN(C)/C=C1\SC(=O)N(c2ccccc2)C1=O,-6.4*
CC1(C)CN(c2cccc(-c3ccnc4ncnn34)c2)C1=O,0.72
SMILES,Ba CapD inh
CCOc1cc2c(cc1OCC)-n1cccc1C(c1cccc(F)c1F)NC2 (stereo unspecified),0.88
NC(CO)C(=O)N/N=C/c1ccc(O)c(O)c1O (stereo unspecified),-6.9*
CCN(CC)C(=O)c1ccc(OC(C)=O)cc1,-0.26
O=C(O)C1Sc2[nH]c(=O)sc2C2c3cc(Br)cc(Br)c3OC(=O)C12 (stereo unspecified),2.9
Cc1cccc(N2CCN(C(=O)c3ccc4c(=O)[nH]c5c(C(=O)NC(C)C)sc(=S)n5c4c3)CC2)c1C,-3.9*
c1ccc2c(NCC3CCCO3)nc(SCc3ccncc3)nc2c1 (stereo unspecified),1.5
N#C/C(=C\Nc1ccc(C(N)=O)cc1)c1nc(-c2ccccc2)cs1,-0.45
CSc1nc2c(=S)[nH]c(=S)[nH]c2s1,-5.5*
CC(=O)Nc1ccc(S(=O)(=O)NC2CCN(Cc3ccccc3)CC2)cc1,-0.39
COc1ccc2cc(C(=O)Nc3ccc(OC)c(OC)c3)c(=Nc3ccc(C(=O)O)cc3)oc2c1,-3.4*
CCOc1ccc(-n2c(=S)[nH]c3c(sc(=S)n3-c3ccc(CC)cc3)c2=O)cc1,-1.8
CCc1nc2ccccc2n1CC(=O)Nc1ccccc1C#N,0.3
NS(=O)(=O)c1ccc(CNC(=O)c2ccccc2Oc2ccccc2)cc1,5.3
COC(=O)C1=C(Nc2ccccc2NC(=O)COCC(=O)O)CSC1,-0.32
O=C(OCC1CCCN2CCCCC12)c1ccccc1O (stereo unspecified),-0.14
Cc1ccc(-n2cnc3cc(NCc4cccs4)ccc32)cc1,81
COc1cccc(NC(=S)N(CCC#N)/N=C/c2ccc3c(c2)OCO3)c1,-0.43
Cc1cccn2c(=O)c(/C=C3\SC(=S)NC3=O)c(NCc3ccco3)nc12,0.3
CN1C(=O)NC(=O)/C(=C\C=C\c2ccco2)C1=O,-0.49
CCCn1c(/N=C/c2c[nH]c3ccccc23)nc2ccccc21,-4.1*
Cn1cccc1/C=C1\SC(=S)NC1=O,-4.3*
CC(=O)N(C(C)=O)c1cc(C(=O)O)ccc1Sc1ccc(Br)cc1,-11*
CC1CC(C)CN(C(=O)c2cccs2)C1 (stereo unspecified),0.025
COc1ccc2cc(C(=O)Nc3ccc(Cl)cc3)c(=Nc3ccc(C(=O)O)cc3)oc2c1,0.62
CCOC(=O)c1cnc(=S)[nH]c1N,-0.74
SMILES,Ba CapD inh
CCCCOC(=O)c1ccc(NCN2C(=O)S/C(=C/c3ccc(C(=O)OC)cc3)C2=O)cc1,0.76
O=C(O)c1ccc(N2CCCCC2)cc1,-0.065
CC(C)C(=O)O/N=C(\N)c1ccccc1,0.02
Cc1ccc(C)c(CSc2ncnc3ccccc23)c1,0.075
Cc1cc(/C=C2\C(=O)NC(=O)N(c3ccccc3F)C2=O)c(C)n1-c1cc(C(=O)O)cc(C(=O)O)c1,-2.5
COC(=O)c1cccc(N2C(=O)/C(=C\c3cccnc3)SC2=S)c1,-0.35
COc1ccc(NC(=O)CCCN2C(=O)/C(=C\c3ccco3)SC2=S)cc1,-0.32
CCc1sc(-c2c(C#N)c(N)nc3c2CCCCCC3)cc1[N+](=O)[O-],-0.08
CCO/C=C1\SC(=S)N(c2ccc(Cl)cc2)C1=O,0.45
COc1ccccc1N1CCN(C2C3CC4CC(C3)CC2C4)CC1 (stereo unspecified),-0.07
COc1ccc(Cn2cc(-c3cccc(C(F)(F)F)c3)cc(C#N)c2=O)cc1,39
CCCNC(=O)N1CCN(c2cccc(C(F)(F)F)c2)CC1,2.1
S=c1[nH]nc(-c2ccccc2)n1N=Cc1cccs1,-1.5
COc1ccc2oc(/C=C/N(C)C)c(C(=O)c3ccc(Br)cc3)c2c1,-3.3*
O=C(CCn1c(=O)c2ccccc2n(CC(=O)Nc2ccccc2)c1=O)NCCc1ccccc1,-5.6*
CSC(=CC(=O)c1ccccc1F)SC,-4.1*
O=C(NCc1ccco1)NCC(F)(F)F,-0.39
Cc1noc(C)c1S(=O)(=O)N(CCC#N)Cc1ccccc1,-0.2
O=C(O)CCC(=O)N1CCc2cc(S(=O)(=O)NCc3ccccc3)ccc21,-1.6
CC(=O)n1c(=O)sc2ccccc21,-2.1
COc1ccc(OC)c(NC(=O)c2cc3ccc(OC)cc3oc2=Nc2ccc(C(=O)O)cc2)c1,0.07
Cc1ccc(C2(c3ccc(C)cc3)CC2C(=O)Nc2ccc(F)cc2)cc1 (stereo unspecified),-0.13
Cc1cccc(S(=O)(=O)N2CCN(Cc3ccsc3)CC2)c1,-0.045
COc1ccc(S(=O)(=O)N(C(C)=O)c2ccc3oc(=O)sc3c2)cc1,-3.3
COc1ccc(C(=O)Nc2cc(C(C)=O)c(/C=C/N(C)C)oc2=O)cc1,-0.61
SMILES,Ba CapD inh
COc1ccc(N(C(=O)c2ccncc2)S(=O)(=O)c2ccc(OC)c(OC)c2)cc1,-5.6*
CCOc1ccc(/C=C2/C(=O)N(C)C(=S)N2CC(=O)OC)c(OCC)c1,0.29
Cc1cccc(-n2nc3c(c2NC(=O)c2ccc(S(=O)(=O)N4CCOCC4)cc2)CSC3)c1C,-0.69
O=C(C1=C(O)C(=O)N(CCc2ccccc2)C1c1ccccc1)c1cccs1 (stereo unspecified),-1.1
S=c1[nH]c(=S)c2cnc(N3CCOCC3)nc2[nH]1,0.38
O=C(CSc1cn(Cc2ccccc2)c2ccccc12)N1CCCC1,0.055
CC(N)CCCC(C)(C)O (stereo unspecified),-4.1*!

# Bioassay records: PubChem BioAssay, ICCB-Longwood Screening Facility, Harvard Medical School
